Assay outcomes deposited in PubChem BioAssay by several laboratories.
ADAM17 inh: ADAM17 inhibition, QFRET primary screen; P78536; recombinant ADAM17, EDANS/DABCYL FRET peptide cleavage; inhibition, % at 6.95 µM; actives 0.83% (n = 370,000); AID 720648;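 active means inhibition above the mean of compounds lying between control limits plus 3 SD, set per campaign, cut at about 8.5% in these data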;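 further: 0% = DMSO-only wells as the low control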
ADAM10 inh: inhibitors of human ADAM10. recombinant ADAM10, EDANS/DABCYL FRET peptide cleavage, 3 h. inhibition, % at 7 µM. actives 0.62% (n = 370,000);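 active means inhibition above a per-campaign cutoff equal to the mean of compounds falling between control-based bounds plus 3 SD, cut at about 20% in these data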;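 further: 0% = DMSO wells while the 100% control is not disclosed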
Target sequence (O14672 214-748 limits assumed): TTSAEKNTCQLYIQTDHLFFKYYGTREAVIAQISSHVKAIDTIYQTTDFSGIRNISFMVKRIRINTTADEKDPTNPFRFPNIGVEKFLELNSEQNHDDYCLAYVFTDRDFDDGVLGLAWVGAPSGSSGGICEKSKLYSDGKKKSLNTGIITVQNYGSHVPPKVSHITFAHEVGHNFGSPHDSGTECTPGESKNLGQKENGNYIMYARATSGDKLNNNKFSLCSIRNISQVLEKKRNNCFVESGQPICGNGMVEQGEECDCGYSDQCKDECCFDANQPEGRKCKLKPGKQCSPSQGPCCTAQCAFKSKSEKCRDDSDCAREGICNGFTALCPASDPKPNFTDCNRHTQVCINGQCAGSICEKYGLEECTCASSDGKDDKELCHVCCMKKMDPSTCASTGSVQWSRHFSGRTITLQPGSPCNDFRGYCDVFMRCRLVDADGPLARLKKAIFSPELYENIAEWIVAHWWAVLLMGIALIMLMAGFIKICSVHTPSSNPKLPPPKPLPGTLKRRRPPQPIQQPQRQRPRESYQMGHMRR
FGF22 binding: binders of recombinant human FGF22 by thermal shift; SYPRO orange fluorescence; percent of sucrose octasulfate shift, DMSO zero; activity (Tm shift, normalised), % at 9.99 µM; actives 1.5% (n = 340,000);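 active means mean Tm shift, scaled 0 neutral to 100 positive control, at about 1.3% or above, every replicate too, limit read from the data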
KLK7 zymogen act: activates the human kallikrein-7 zymogen. activation, % at 7 µM. purified proKLK7, EDANS-DABCYL substrate fluorescence; 100% is mature enzyme control, 0% vehicle. AID 652039. P49862. actives 0.9% (n = 370,000);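 active means activation above the mean of all tested compounds plus 3 SD, computed per campaign excluding outliers beyond control limits, cut at about 13% in these data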
rRNA inh HTS: inhibits bacterial ribosomal RNA function over humanized ribosomes. AID 720706. actives 1.6% (n = 350,000). GFP signal change (wild-type ribosome), % (no concentration beside the values). E. coli WT GFP vs humanized-ribosome RFP mutants, fluorescence, 24 h; hits give low values; DMSO median 0, no signal -100;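 active means significant combined selectivity score with lowered wild-type GFP, culture density cut under 30%, mutant RFP and density less affected; inactive means any of these conditions unmet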
Active calls of the source: *; i = inactive; . = not tested or not shown. Only some compounds are listed: those with a hit (about 3.8% of all), similar ones and a draw of the others.

SMILES	ADAM17 inh	ADAM10 inh	FGF22 binding	KLK7 zymogen act	rRNA inh HTS
CC(C)CC#Cc1ccc2c(c1)O[C@@H](CN(C)C(=O)c1cnccn1)[C@@H](C)CN([C@H](C)CO)S2(=O)=O	.	.	0	.	-3
COc1cc(C)c(NC(=S)Nc2ccc(Cl)c(Cl)c2)cc1OC	0	4	0	0	-28*
CN(C)CCCN(Cc1cc2cc3c(cc2[nH]c1=O)OCO3)C(=S)Nc1ccccc1	-179	i	43*	8	8
CCOC(=O)[C@]12Cc3c(cc(OC)c(OC)c3OC)[C@H]1N(CCC(=O)OC)C(=O)c1cc(OC)ccc12	-5	-14	0	0	-24*
CC(=O)Nc1ccccc1OCCOc1ccc(Br)cc1	6	-5	0	0	-25
CCCN(C)C[C@@H]1Oc2ncc(Br)cc2C(=O)N([C@H](C)CO)C[C@H]1C	.	.	0	.	1
O=C(c1cccnc1)N1CCN(C/C=C/c2ccccc2)CC1	0	-5	43*	0	7
Cc1ccccc1S(=O)(=O)N1CCCCN2[C@@H](CO)[C@@H](c3ccc(-c4cncnc4)cc3)[C@@H]2C1	.	.	0	.	0
C[C@@H]1CCCCO[C@@H](CN(C)CC2CCCCC2)[C@H](C)CN([C@H](C)CO)C(=O)c2cc(NS(=O)(=O)c3ccc(F)cc3)ccc2O1	.	.	0	.	5
CCOC(=O)c1ccc2c(c1)nc(SCC(=O)N1CCOCC1)n2CC	-1	7	42	-1	-39*
Cc1ccc(Cc2cc(-c3ccc(C)cc3)n[nH]c2=O)cc1	0	1	0	0	5
COc1ccc(-c2ccc3c(c2)C2CC3CCN2C(=O)C(C)(C)C)cc1 (centres undefined)	-3	-3	0	0	-30*
C[C@H]1CN([C@@H](C)CO)C(=O)c2cc(NC(=O)Cc3ccccc3)ccc2O[C@H]1CN(C)S(=O)(=O)c1ccc(Cl)cc1	.	.	0	.	1
O=C(Nc1ccc2c(c1)OCCO2)c1cc(-c2ccccn2)nc2ccc(Br)cc12	-2	-7	44*	0	19
O=C1Nc2ccccc2/C1=C\C(=O)c1ccccc1	0	1	0	0	-19*
Cc1ccc(NC(=O)c2n[nH]c(=O)c3ccccc23)cc1S(=O)(=O)N1CCOCC1	0	-3	43*	0	11
CC1(C(=O)NS(=O)(=O)c2cccc(C#N)c2)CCN1C(=O)C1(c2ccc(Cl)cc2)CCC1 (centres undefined)	-3	-12	1	0	-15*
CCC(C)n1c(=S)[nH]c2ccccc2c1=O (centres undefined)	1	8	43*	0	-48
CS(=O)(=O)N1CCN(CCN2C(=O)c3cccc4cccc(c34)C2=O)CC1	-4	4	45*	0	-4
CC(=O)Nc1ccc2c(c1)C(=Nc1ccccc1)c1ccccc1-2	-1	-1	0	0	-5
CC(C)(C)Nc1nc(N2CCCC2)nc(N2CCCC2)n1	3	4	.	-1	.
O=C1CN(C(=O)CSc2nc3cc(Cl)ccc3c(=O)n2Cc2ccccc2)c2ccccc2N1	-5	7	0	0	0
COc1ccc(/C=N/NC(=O)c2cccc(NC(C)=O)c2)c(OC)c1	-5	-14	43*	1	10
C[C@@H]1CCCCO[C@H](CN(C)S(=O)(=O)c2ccc(F)cc2)[C@@H](C)CN([C@@H](C)CO)C(=O)c2cc(NC(=O)Nc3ccccc3)ccc2O1	.	.	0	.	1
O=C(c1ccc2c(c1)OCO2)N1CC(=O)N2[C@H](C1)[C@@H](c1ccc(C#CCC3CCCC3)cc1)[C@@H]2CO	.	.	-1	.	1
SMILES	ADAM17 inh	ADAM10 inh	FGF22 binding	KLK7 zymogen act	rRNA inh HTS
O=C(NC1=NCCS1)c1ccc(Cl)c(S(=O)(=O)N2CCCC2)c1	1	3	43*	0	-11
Cc1cnc(NC(=O)Nc2ccc(Cl)cc2)s1	8	16	1	0	-22
C[C@H]1CN([C@@H](C)CO)C(=O)c2cc(NC(=O)CCC(F)(F)F)ccc2O[C@H]1CN(C)Cc1ccc(Oc2ccccc2)cc1	.	.	0	.	-16
C(=N\Nc1ccc2nncn2n1)/c1ccccn1	-1	-2	0	0	-34*
CCOc1ccc(-c2cnc3cccnn23)cc1	-40	-181	0	11	-8
CCn1c(CCl)nc2cc(S(=O)(=O)N3CCOCC3)ccc21	-1	1	43*	0	10
CC(C)(C)[S@](=O)N1Cc2cc(C(=O)N[C@H]3CCN(Cc4ccccc4)C3)nc(-c3cccc(-c4cccnc4)c3)c2[C@@H]1CCO	.	.	0	.	-2
O=C(c1cc(=O)c2ccccc2o1)N1CCN(c2cccc(Cl)c2)CC1	0	8	43*	0	-30*
COc1ccccc1C1C2=C(CCCC2=O)N(CC(=O)O)C2=C1C(=O)CCC2	-217	i	0	12	3
Cc1ccc(S(=O)(=O)NNC(=O)Nc2cccc(F)c2)c(C)c1	-1	-10	0	0	3
COc1ccccc1CCC(=O)Nc1ccc(C)cc1Cl	2	9	43*	0	2
C[C@H](CO)N1C[C@H](C)[C@H](CN(C)CC2CC2)Oc2cc(-c3cccc(F)c3)ccc2S1(=O)=O	.	.	0	.	2
O=C(COn1nnc2ccc(C(F)(F)F)cc21)Nc1c(Cl)cccc1Cl	4	-6	0	0	-25*
Cc1oc(-c2ccc(-c3ccccc3)cc2)nc1CN(C)C1CCOC1 (centres undefined)	-7	-3	0	0	-23*
CCc1nc2ccccc2c(C(=O)NCc2ccccc2)c1C	-1	4	43*	-1	-1
COc1cc(S(=O)(=O)N2CCOCC2)ccc1NC(=O)COC(=O)/C=C/c1cc(OC)c(OC)c(OC)c1	-6	-10	43*	0	-4
Cc1ccccc1NC(=O)Nc1ccccc1C(=O)NCc1ccccc1	-12	-33	.	0	.
Cc1ccccc1NC(=S)NC1CCCC1	-4	-2	0	0	9
O=C(CSc1cccc2cccnc12)OCC(=O)c1ccccc1	-65	-222	.	73*	.
CN(C)C(=O)c1ccc(N=Nc2c(O)c3ccccc3[nH]c2=O)cc1	-1	-5	0	0	-21*
C/C=C/c1ccc([C@@H]2[C@H](CO)N(C(=O)CN(C)C)C23CN(C(=O)C2CC2)C3)cc1	.	.	.	.	1
Cc1ccc(/C=N/Nc2cn[nH]c(=O)n2)o1	1	8	0	0	-4
COc1ccccc1NC(=O)C(=O)NCC1COc2ccccc2O1 (centres undefined)	0	3	0	0	-23*
